Results filed as inconclusive are left out. Values without a mark were called inactive. Activity calls are given as the source filed them. The call rests on the fitted dose curve.

Sequence of Neuropeptide S receptor (Homo sapiens) (Q6W5P4 whole entry, looked up): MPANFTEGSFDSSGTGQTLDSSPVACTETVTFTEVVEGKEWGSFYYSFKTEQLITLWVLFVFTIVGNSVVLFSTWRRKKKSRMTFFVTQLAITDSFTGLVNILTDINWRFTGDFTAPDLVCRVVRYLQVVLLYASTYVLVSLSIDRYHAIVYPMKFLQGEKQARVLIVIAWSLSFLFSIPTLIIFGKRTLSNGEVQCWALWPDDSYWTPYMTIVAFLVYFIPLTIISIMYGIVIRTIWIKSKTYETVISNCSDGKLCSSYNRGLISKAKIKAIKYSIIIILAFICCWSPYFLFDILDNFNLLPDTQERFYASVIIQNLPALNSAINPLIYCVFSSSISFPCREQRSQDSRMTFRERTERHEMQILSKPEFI

The target in the assay is Neuropeptide S receptor (Homo sapiens) (UniProt Q6W5P4). Briefly: Confirmation Concentration-Response Assay for Antagonists of the Neuropeptide S Receptor: cAMP Signal Transduction, SAR for Probe. The following applies: CHO-NPSR cells, cAMP TR-FRET, antagonist mode; series mostly up to 47.8 µM; activity change, negative = inhibition: at the top concentration. In short, it runs like this:
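CHO cells stably expressing NPSR (1200 cells/well, cultured 16–30 h) received compound at up to 46 μM final. They were then stimulated for 60 min at 37 °C with reagent containing 100 nM NPS and RO-201724. cAMP was read by LANCE TR-FRET (665/620 ratio), and IC50 came from Hill-equation fits.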
A general note: In TR-FRET formats the signal depends on donor and acceptor labels being close together.
As for `COc1ccc2c(c1)Oc1ncn(CCN3CCOCC3)c(=N)c1C2c1ccc(OC)c(OC)c1` (centres undefined), the Potency was 19.4 µM (active).
With `Cn1cc(P(=O)(c2ccccc2)c2ccccc2)c2ccccc21`, the “activity change, negative = inhibition” value is -17.1%.
Regarding `COc1ccc(-n2cnc3c(c2=N)C(c2cccc(OC)c2)c2c(ccc4ccccc24)O3)cc1` (centres undefined), the Potency is 9.72 µM (active).
With `COc1cccc(C2c3c(ncn(Cc4cccs4)c3=N)Oc3ccc4ccccc4c32)c1` (centres undefined), the Potency is 19.4 µM (active).
The same measure, in the same setting: under `Cc1c(P(=S)(c2ccccc2)c2ccccc2)[n+]2ccccc2n1CC(=O)c1ccccc1` stands 4.45 µM (active).
As for `Cc1c(P(=S)(c2ccccc2)c2ccccc2)c2ccccc2n1C(=O)Cc1ccccc1`, the “activity change, negative = inhibition” value is -16.5%.
As to `COc1cccc(C2c3c(ncn(-c4ccc5c(c4)OCO5)c3=N)Oc3ccc4ccccc4c32)c1` (centres undefined), the Potency was 6.14 µM (active).
For `COc1ccc(C2c3c(nc(CCc4ccccc4)[nH]c3=O)Oc3ccc4ccccc4c32)cc1OC` (centres undefined), the “activity change, negative = inhibition” value was -11.2%.
Turning to `COc1cccc(C2c3c(ncn(-c4ccc(C)cc4)c3=N)Oc3ccc4ccccc4c32)c1` (centres undefined), the Potency was 12.2 µM (active).
As to `Cc1nc2ccccn2c1P(=O)(c1ccccc1)c1ccccc1`, the “activity change, negative = inhibition” value is -20.8%.
For the compound `COc1cccc(C2c3c(ncn(-c4ccccn4)c3=N)Oc3ccc4ccccc4c32)c1` (centres undefined), the Potency is 30.7 µM (active).
On to `O=C(NCc1ccc(F)cc1)n1c(-c2ccccc2)c(P(=S)(c2ccccc2)c2ccccc2)c2ccccc21`, for which the “activity change, negative = inhibition” value is -26.1%.
`O=C1OC(c2ccccc2)(c2ccccc2)N2CCN(C(=O)NCc3ccc(F)cc3)CC12` (centres undefined): the Potency was 1.94 µM (active).
Same read-out and setting: under `COc1cccc(C2c3c(ncn(-c4ccc(NC(C)=O)cc4)c3=N)Oc3ccc4ccccc4c32)c1` (centres undefined) stands 19.4 µM (active).
On to `Cc1c(P(=S)(c2ccccc2)c2ccccc2)c2ccccc2n1CCCc1ccccc1`, for which the “activity change, negative = inhibition” value was -6.79%.
On the same count and under the same terms, under `O=P(c1ccccc1)(c1ccccc1)c1cnc2ccccn12` stands -17.1%.
As for `COc1cccc(C2c3c(ncn(-c4cccc(C#N)c4)c3=N)Oc3ccc4ccccc4c32)c1` (centres undefined), the Potency was 19.4 µM (active).
Still for that read-out and setting: in the case of `CCC(C)(CCN1CCOCC1)N(Cc1cc2ccccc2n(C)c1=O)C(=O)C1CCCCC1` (centres undefined) it was 0.308 µM (active).
Consider `O=C(NCc1ccccc1)n1cc(P(=S)(c2ccccc2)c2ccccc2)c2ccccc21`, for which the “activity change, negative = inhibition” value was -17.7%.

The values are drawn from PubChem BioAssay AID2568 (National Center for Advancing Translational Sciences (NCATS), 2010).
